# Laboratory results: the supplement of paper PMC11732987, “Enantioselective OTUD7B fragment discovery through chemoproteomics screening and high-throughput optimisation” (Communications Chemistry, 2025)
# Unmarked numbers belong to inactive results.
# What was measured:
# Assay in all cases: log2 ratio of Biotin-Ahx-Ub-VS probe labelling (compound/DMSO); higher = less target engagement, active = hit call of the paper (q ≤ 0.05, log2 ratio ≤ -1)
# Conditions in all cases: treatment time: 3 h
# [1] = compound: CN(Cc1cccc(Br)c1)C(=O)CCl
# Outline: (§1)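 Compound at 50 or 200 µM, or DMSO, was applied for 3 h in triplicate to HEK293T lysate (495 µg per sample, Tris/CHAPS/IGEPAL buffer with protease inhibitors), after which Biotin-Ahx-Ub-VS was added at 0.5 µM final for 1 h. The labelled DUBs were pulled down with NeutrAvidin, digested with LysC and trypsin, and run by diaPASEF LC-MS/MS. Ratios are averaged base-two logs of compound over DMSO from median-normalised label-free quantities by unpaired t-test, counting only proteins with at least 2 unique peptides.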
# [2] = compound: CN(Cc1cccc(OCc2ccccc2C)c1)C(=O)CCl
# Outline: as §1
# [3] = compound: CN(Cc1ccccc1)C(=O)CCl
# Outline: as §1
# [4] = compound: COc1ccc(CN(C)C(=O)CCl)cc1
# Outline: as §1
# [5] = compound: COc1cccc(CN(CCCc2ccccc2)C(=O)CCl)c1
# Outline: as §1
# [6] = compound: ClCC(=O)N1CCc2cc(Cl)c(Cl)cc2C1
# Outline: as §1
# [7] = compound: ClCC(=O)N1CCc2nc(ncc2C1)-c1ccccc1
# Outline: as §1
# [8] = compound: ClCC(=O)N1CCc2nocc2C1
# Outline: as §1
# [9] = compound: ClCC(=O)N1CCc2scc(Br)c2C1
# Outline: as §1
# [10] = compound: ClCC(=O)NC(C1CCCC1)c1cccs1
# Outline: as §1
# [11] = compound: ClCC(=O)NC1CCCc2ccccc12
# Outline: as §1
# [12] = compound: ClCC(=O)NC1CCOc2ccc(Cl)cc12
# Outline: as §1
# [13] = compound: ClCC(=O)NC1CCSc2ccccc12
# Outline: as §1
# [14] = compound: ClCC(=O)N[C@H]1CCCc2ccccc12
# Outline: as §1
# [15] = compound: Fc1ccc(N2CCN(c3nc4c(CN(C(CCl)=O)CC4)cn3)CC2)cc1.Cl.Cl
# Outline: as §1
# UniProt P54578, sequence (P54578 whole entry): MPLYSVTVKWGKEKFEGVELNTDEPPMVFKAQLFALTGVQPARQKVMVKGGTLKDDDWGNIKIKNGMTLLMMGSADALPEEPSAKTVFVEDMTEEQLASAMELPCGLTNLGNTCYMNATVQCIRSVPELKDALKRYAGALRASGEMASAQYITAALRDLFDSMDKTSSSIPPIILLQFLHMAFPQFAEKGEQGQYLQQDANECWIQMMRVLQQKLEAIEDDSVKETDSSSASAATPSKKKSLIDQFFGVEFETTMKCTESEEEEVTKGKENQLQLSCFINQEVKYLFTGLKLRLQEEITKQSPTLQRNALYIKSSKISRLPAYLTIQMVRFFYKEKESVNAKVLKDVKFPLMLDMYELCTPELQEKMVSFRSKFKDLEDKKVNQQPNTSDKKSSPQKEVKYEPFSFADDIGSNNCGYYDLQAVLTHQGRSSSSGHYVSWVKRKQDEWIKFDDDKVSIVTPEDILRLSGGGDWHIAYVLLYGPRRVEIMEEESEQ
# UniProt P54252, sequence (P54252 whole entry): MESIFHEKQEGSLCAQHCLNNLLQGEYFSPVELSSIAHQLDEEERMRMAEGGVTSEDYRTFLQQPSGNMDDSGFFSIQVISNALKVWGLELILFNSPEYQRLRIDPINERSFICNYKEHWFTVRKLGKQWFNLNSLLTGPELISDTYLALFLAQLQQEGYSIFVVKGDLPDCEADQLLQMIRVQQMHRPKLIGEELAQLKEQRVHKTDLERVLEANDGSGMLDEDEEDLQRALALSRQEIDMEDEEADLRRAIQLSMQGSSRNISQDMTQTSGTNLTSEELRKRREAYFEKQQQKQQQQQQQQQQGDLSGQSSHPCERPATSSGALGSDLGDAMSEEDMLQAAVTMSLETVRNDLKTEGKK
# UniProt P40818, sequence (P40818 whole entry): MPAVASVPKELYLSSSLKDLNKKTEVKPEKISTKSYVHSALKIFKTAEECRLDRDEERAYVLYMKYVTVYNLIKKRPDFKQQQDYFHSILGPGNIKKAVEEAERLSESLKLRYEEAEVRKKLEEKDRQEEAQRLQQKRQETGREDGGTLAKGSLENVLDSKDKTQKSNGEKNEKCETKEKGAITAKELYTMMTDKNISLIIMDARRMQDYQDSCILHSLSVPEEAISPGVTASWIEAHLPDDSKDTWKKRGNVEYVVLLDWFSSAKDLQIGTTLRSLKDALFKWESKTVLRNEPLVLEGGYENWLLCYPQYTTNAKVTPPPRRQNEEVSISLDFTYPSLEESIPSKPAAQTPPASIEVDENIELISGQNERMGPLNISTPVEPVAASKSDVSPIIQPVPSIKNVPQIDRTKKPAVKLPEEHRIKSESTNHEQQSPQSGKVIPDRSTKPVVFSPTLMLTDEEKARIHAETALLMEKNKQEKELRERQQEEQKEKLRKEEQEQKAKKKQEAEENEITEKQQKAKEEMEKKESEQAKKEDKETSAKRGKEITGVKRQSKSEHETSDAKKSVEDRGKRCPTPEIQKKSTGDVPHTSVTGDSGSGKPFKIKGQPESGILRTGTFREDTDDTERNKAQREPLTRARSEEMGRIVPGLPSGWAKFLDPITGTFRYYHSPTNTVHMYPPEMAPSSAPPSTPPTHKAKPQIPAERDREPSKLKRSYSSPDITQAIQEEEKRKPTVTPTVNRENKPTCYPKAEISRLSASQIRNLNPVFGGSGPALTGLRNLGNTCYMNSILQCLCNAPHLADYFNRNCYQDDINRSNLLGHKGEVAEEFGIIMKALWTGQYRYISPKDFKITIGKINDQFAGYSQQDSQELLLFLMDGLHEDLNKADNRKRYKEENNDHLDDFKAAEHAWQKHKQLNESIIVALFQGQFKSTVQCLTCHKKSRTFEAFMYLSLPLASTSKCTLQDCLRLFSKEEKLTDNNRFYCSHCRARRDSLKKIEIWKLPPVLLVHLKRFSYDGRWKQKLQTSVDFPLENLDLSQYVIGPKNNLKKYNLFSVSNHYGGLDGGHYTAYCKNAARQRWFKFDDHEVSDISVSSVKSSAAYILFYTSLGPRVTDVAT
# UniProt P51665, sequence (P51665 whole entry): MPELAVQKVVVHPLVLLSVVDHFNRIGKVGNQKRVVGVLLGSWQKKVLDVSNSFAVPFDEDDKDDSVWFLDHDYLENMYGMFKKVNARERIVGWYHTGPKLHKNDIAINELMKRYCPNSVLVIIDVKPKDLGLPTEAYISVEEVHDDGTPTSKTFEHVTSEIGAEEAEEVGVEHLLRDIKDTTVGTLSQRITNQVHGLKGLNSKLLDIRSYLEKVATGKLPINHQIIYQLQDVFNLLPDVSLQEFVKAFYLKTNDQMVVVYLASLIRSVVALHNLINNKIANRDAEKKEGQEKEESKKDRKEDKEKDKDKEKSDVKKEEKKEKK
# UniProt Q93008, sequence (Q93008 whole entry): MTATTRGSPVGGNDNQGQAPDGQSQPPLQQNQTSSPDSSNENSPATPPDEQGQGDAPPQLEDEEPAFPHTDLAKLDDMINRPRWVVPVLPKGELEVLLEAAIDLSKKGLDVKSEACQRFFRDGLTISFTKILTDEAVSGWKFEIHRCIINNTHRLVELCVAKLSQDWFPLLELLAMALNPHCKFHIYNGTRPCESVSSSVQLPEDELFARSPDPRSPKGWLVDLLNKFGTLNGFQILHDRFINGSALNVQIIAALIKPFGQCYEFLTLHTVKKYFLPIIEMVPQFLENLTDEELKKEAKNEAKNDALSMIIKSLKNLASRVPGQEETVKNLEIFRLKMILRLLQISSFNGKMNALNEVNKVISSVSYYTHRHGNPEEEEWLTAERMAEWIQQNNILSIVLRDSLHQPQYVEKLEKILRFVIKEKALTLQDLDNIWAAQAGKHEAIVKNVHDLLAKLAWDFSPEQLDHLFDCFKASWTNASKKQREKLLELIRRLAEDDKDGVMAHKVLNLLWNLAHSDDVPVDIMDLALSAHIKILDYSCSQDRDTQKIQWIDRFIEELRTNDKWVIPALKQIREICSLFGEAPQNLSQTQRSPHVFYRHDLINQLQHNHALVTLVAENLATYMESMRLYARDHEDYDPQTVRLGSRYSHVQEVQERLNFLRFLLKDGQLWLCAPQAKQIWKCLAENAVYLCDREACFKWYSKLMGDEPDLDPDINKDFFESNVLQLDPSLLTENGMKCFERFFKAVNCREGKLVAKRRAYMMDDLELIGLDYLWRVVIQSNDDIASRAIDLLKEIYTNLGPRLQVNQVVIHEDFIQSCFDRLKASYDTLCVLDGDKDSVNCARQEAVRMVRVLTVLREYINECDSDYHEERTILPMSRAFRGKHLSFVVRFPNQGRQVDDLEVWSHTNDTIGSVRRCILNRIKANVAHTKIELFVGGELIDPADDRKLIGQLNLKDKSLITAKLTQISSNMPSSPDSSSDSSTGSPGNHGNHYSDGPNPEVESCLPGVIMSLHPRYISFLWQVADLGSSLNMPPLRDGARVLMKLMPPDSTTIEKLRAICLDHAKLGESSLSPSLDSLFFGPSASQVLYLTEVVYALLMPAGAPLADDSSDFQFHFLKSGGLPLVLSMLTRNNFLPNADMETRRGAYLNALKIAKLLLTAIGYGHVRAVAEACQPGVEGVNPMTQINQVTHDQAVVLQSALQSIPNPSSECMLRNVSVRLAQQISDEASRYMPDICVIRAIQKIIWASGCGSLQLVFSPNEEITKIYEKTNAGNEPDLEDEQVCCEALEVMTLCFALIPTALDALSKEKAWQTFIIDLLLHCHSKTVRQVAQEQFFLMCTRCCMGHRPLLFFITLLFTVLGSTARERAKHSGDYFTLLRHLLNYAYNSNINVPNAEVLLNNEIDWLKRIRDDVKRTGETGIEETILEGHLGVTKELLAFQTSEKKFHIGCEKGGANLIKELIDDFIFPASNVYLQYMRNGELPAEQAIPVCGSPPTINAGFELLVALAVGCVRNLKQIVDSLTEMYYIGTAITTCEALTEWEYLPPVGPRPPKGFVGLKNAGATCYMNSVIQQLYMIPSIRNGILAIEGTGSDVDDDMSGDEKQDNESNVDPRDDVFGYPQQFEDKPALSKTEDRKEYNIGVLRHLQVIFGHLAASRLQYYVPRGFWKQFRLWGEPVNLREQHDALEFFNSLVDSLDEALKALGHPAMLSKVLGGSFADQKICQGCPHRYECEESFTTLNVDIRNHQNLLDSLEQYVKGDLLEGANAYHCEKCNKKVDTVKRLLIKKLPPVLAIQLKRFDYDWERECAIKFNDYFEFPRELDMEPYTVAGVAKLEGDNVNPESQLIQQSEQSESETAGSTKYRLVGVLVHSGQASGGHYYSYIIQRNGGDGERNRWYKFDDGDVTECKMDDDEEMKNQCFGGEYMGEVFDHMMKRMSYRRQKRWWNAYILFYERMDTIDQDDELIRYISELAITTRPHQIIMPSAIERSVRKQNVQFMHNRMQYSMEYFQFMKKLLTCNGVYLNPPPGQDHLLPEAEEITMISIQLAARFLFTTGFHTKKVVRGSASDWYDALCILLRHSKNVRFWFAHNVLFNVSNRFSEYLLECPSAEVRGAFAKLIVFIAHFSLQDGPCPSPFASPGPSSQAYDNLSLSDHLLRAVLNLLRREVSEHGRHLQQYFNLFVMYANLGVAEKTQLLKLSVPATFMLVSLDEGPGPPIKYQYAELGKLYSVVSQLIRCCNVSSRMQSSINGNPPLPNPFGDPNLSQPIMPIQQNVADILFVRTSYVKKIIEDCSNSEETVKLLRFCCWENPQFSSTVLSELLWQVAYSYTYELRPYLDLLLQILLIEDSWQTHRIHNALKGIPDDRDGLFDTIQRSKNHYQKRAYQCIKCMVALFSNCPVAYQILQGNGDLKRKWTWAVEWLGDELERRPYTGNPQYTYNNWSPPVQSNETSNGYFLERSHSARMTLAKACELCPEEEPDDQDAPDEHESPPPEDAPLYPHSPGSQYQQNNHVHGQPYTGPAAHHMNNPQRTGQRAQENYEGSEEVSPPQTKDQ
# UniProt P09936, sequence (P09936 whole entry, looked up): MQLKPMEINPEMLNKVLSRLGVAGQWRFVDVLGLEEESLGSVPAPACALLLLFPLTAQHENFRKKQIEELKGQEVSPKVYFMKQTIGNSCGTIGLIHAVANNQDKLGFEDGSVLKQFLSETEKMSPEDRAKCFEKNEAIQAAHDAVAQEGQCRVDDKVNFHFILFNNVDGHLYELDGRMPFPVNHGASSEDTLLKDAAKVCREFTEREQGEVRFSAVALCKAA
Target,log2 ratio of Biotin-Ahx-Ub-VS probe labelling ([1]; compound concentration: 50uM),log2 ratio of Biotin-Ahx-Ub-VS probe labelling ([1]; compound concentration: 200uM),log2 ratio of Biotin-Ahx-Ub-VS probe labelling ([2]; compound concentration: 50uM),log2 ratio of Biotin-Ahx-Ub-VS probe labelling ([2]; compound concentration: 200uM),log2 ratio of Biotin-Ahx-Ub-VS probe labelling ([3]; compound concentration: 50uM),log2 ratio of Biotin-Ahx-Ub-VS probe labelling ([3]; compound concentration: 200uM),log2 ratio of Biotin-Ahx-Ub-VS probe labelling ([4]; compound concentration: 50uM),log2 ratio of Biotin-Ahx-Ub-VS probe labelling ([4]; compound concentration: 200uM),log2 ratio of Biotin-Ahx-Ub-VS probe labelling ([5]; compound concentration: 50uM),log2 ratio of Biotin-Ahx-Ub-VS probe labelling ([5]; compound concentration: 200uM),log2 ratio of Biotin-Ahx-Ub-VS probe labelling ([6]; compound concentration: 50uM),log2 ratio of Biotin-Ahx-Ub-VS probe labelling ([6]; compound concentration: 200uM),log2 ratio of Biotin-Ahx-Ub-VS probe labelling ([7]; compound concentration: 50uM),log2 ratio of Biotin-Ahx-Ub-VS probe labelling ([7]; compound concentration: 200uM),log2 ratio of Biotin-Ahx-Ub-VS probe labelling ([8]; compound concentration: 50uM),log2 ratio of Biotin-Ahx-Ub-VS probe labelling ([8]; compound concentration: 200uM),log2 ratio of Biotin-Ahx-Ub-VS probe labelling ([9]; compound concentration: 50uM),log2 ratio of Biotin-Ahx-Ub-VS probe labelling ([9]; compound concentration: 200uM),log2 ratio of Biotin-Ahx-Ub-VS probe labelling ([10]; compound concentration: 50uM),log2 ratio of Biotin-Ahx-Ub-VS probe labelling ([10]; compound concentration: 200uM),log2 ratio of Biotin-Ahx-Ub-VS probe labelling ([11]; compound concentration: 50uM),log2 ratio of Biotin-Ahx-Ub-VS probe labelling ([11]; compound concentration: 200uM),log2 ratio of Biotin-Ahx-Ub-VS probe labelling ([12]; compound concentration: 50uM),log2 ratio of Biotin-Ahx-Ub-VS probe labelling ([12]; compound concentration: 200uM),log2 ratio of Biotin-Ahx-Ub-VS probe labelling ([13]; compound concentration: 50uM),log2 ratio of Biotin-Ahx-Ub-VS probe labelling ([13]; compound concentration: 200uM),log2 ratio of Biotin-Ahx-Ub-VS probe labelling ([14]; compound concentration: 50uM),log2 ratio of Biotin-Ahx-Ub-VS probe labelling ([14]; compound concentration: 200uM),log2 ratio of Biotin-Ahx-Ub-VS probe labelling ([15]; compound concentration: 50uM),log2 ratio of Biotin-Ahx-Ub-VS probe labelling ([15]; compound concentration: 200uM)
USP8 (UniProt P40818),-0.123,-0.132,-0.488,-0.321,-0.346,-0.338,-0.306,-0.187,-0.167,-0.253,0.0209,-0.351,-0.00835,-0.371,-0.247,-0.347,-0.126,-0.311,-0.0892,-0.0187,-0.193,-0.0275,-0.286,-0.268,0.0453,-0.166,-0.0844,-0.245,-0.136,-0.61
PSMD7 (UniProt P51665),-1.92,0.377,0.204,-0.694,0.305,1.21,-0.346,2.6,0.459,0.335,-1.17,0.126,-0.153,0.514,0.812,0.83,0.689,0.149,0.0697,0.463,-5.4,-0.933,-1.46,0.606,0.408,0.0589,1.77,0.0535,-0.177,-1.73
USP14 (UniProt P54578),-0.191,-0.555,-0.544,-0.62,-0.14,0.0709,-0.127,-0.0256,-0.187,-0.626,-0.137,-0.35,0.0498,0.0841,-0.186,-0.17,-0.438,-1 (active),-0.115,-0.1,-0.364,0.154,-0.397,-0.0189,-0.186,-0.179,0.115,-0.537,0.108,-0.424
UCHL1 (UniProt P09936),-0.0723,0.424,-0.437,-0.268,-0.373,-0.192,-0.293,0.0271,0.0165,0.0676,0.153,-0.0523,0.109,-0.0372,-0.379,-0.3,-0.0189,-0.0895,-0.0993,-0.00199,-0.0609,0.151,-0.516,-0.228,0.0655,-0.146,-0.0596,-0.223,0.0885,-0.474
COPS5 (UniProt Q92905),0.118,-0.11,-0.375,-0.104,-0.103,0.0593,0.00458,-0.13,-0.0338,-0.0977,-0.307,-0.222,-0.406,0.395,-0.35,0.152,-0.23,-0.704,0.21,-0.0541,-0.103,0.0648,-0.403,-0.0328,-0.0481,0.169,-0.289,-0.229,-0.304,0.0806
USP19 (UniProt O94966),-0.419,-1.2 (active),-1 (active),-1.76 (active),-0.372,-0.827,-0.301,-0.572,-0.64,-1.37 (active),-0.948,-3.11 (active),-0.512,-2.01 (active),-0.407,-1.17 (active),-0.747,-2.35 (active),-0.0897,-0.299,-0.205,-0.219,-0.252,-0.38,-0.00658,-0.393,-0.0565,-0.411,-1.25 (active),-3.86 (active)
ATXN3 (UniProt P54252),-0.252,-0.624,-0.719,-1.1 (active),-0.361,-0.872,-0.229,-0.842,-0.391,-0.729,-0.915,-2.63 (active),-0.221,-1.26 (active),-0.325,-1.08 (active),-0.485,-1.78 (active),0.0786,-0.141,-0.0534,-0.164,-0.0955,-0.25,0.24,-0.293,-0.316,-0.596,-0.648,-2.72 (active)
USP24 (UniProt Q9UPU5),-0.487,-1.48 (active),-0.993,-2.02 (active),-0.374,-0.994,-0.209,-0.569,-0.878,-1.68 (active),-0.754,-2.35 (active),-0.355,-1.41 (active),-0.201,-0.568,-1.1 (active),-2.46 (active),-0.0604,-0.635,-0.0627,-0.259,-0.0337,-0.691,0.0214,-0.445,0.184,-0.614,-0.726,-2.07 (active)
FAM105A (UniProt Q9NUU6),-0.187,-0.00846,-0.255,-0.114,-0.198,0.0229,-0.0227,-0.0524,-0.219,-0.197,0.119,-0.429,-0.124,-0.242,-0.252,-0.149,0.049,-0.0833,0.0872,0.0369,-0.0884,-0.0754,-0.148,-0.0677,0.0795,-0.0897,0.0155,-0.0104,0.239,-0.443
USP9X (UniProt Q93008),-0.128,-0.446,-0.553,-1.59 (active),-0.193,-0.435,-0.101,-0.202,-0.221,-1.31 (active),-0.225,-1.96 (active),0.0933,-0.622,-0.15,-0.284,-0.229,-1.13 (active),-0.00568,-0.248,-0.0287,-0.0252,-0.131,-0.237,0.0883,-0.151,0.0465,-0.214,-0.231,-1.53 (active)
UCHL5 (UniProt Q9Y5K5),-0.213,-0.442,-0.735,-1.33 (active),-0.356,-0.432,-0.288,-0.317,-0.37,-1.17 (active),-0.0548,-1.36 (active),0.0333,-0.459,-0.287,-0.349,-0.0669,-0.74,-0.0991,-0.214,-0.182,-0.0853,-0.308,-0.472,0.0503,-0.365,-0.0983,-0.443,-0.226,-1.37 (active)
